Source: PubChem BioAssay AID434970 (Sanford-Burnham Center for Chemical Genomics, 2010)
About 310 (2.8%) of roughly 11,000 compounds were called active. Cut-off read from the data, not from the text of the source: active = activity change below about -85%; inactive = the rest. What follows is part of a selection rich in actives, with near analogues and random picks from the rest.

Tested on: intestinal alkaline phosphatase [Mus musculus]
Assay: mouse intestinal phosphatase enzyme activation – biochemical, luminescence, single concentration, confirmation (AID 434970)
Conditions: purified mouse IAP, CDP-Star luminescence, 30 min, at 10 µM; activation factor: measured here: IAP activation factor, stronger effect = higher value; activity change, negative = activation: stronger effect = lower value

Row | SMILES | activation factor | activity change, negative = activation
1 | CC(=O)c1cccc(NC(=O)NC2CC3CCCC(C2)N3CC(C)C)c1 (configuration not stated) | 1.22 | -21.6% (inactive)
2 | O=C(Nc1cccc(-c2cccc(F)c2)c1)C1CCN(C2CCC2)CC1 | 2.55 | -155% (active)
3 | CC(=O)Nc1ccc(SCC(=O)OCC(=O)NC(=O)NCc2ccco2)cc1 | 0.893 | 10.7% (inactive)
4 | CC(CCc1ccccc1)NC(=O)c1ccncc1 (configuration not stated) | 0.938 | 6.2% (inactive)
5 | Cc1nn(C)cc1CNC(=O)c1cccc(Br)c1 | 1.12 | -11.8% (inactive)
6 | C/C(=N\OCC(=O)N/N=C/c1ccccc1O)c1cccs1 | 1.01 | -1.25% (inactive)
7 | CCN1CCN(CCC(=O)Nc2cccc(OC)c2)CC1 | 0.925 | 7.45% (inactive)
8 | C[C@@H]1CN([C@@H](C)CO)C(=O)Cc2cc(NC(=O)Nc3cccc4ccccc34)ccc2O[C@@H]1CN(C)S(C)(=O)=O | 1.46 | -46.2% (inactive)
9 | COc1ccc(NC(=O)C2CCN(c3nc(C)cc(C)n3)CC2)cc1 | 0.96 | 4.05% (inactive)
10 | O=C(Cc1cccc2ccccc12)NNC(=O)Nc1cccc(Cl)c1 | 0.964 | 3.65% (inactive)
11 | COc1ccc(Cc2nnc(NC(=O)C3CCCO3)s2)cc1OC (configuration not stated) | 1.01 | -1.15% (inactive)
12 | C=CCNC(=O)/C(=C/c1ccco1)NC(=O)c1ccc(Br)o1 | 0.906 | 9.4% (inactive)
13 | COc1ccc(CNc2ncnc3c2[nH]c2ccccc23)cc1 | 2.71 | -171% (active)
14 | Cc1cc(NC(=O)CCC(=O)N(Cc2ccco2)C(C)(C)C(=O)NC2CCCCC2)no1 | 1.05 | -5.25% (inactive)
15 | C=C(C)Cn1c(=O)c2c(nc3n2CCN3c2cccc(Cl)c2C)n(C)c1=O | 0.924 | 7.6% (inactive)
16 | O=C(CSc1nnc(-c2ccncc2)n1CC1CCCO1)Nc1nccs1 (configuration not stated) | 1.03 | -2.65% (inactive)
17 | CC(=O)NC1CC2CCCC(C1)N2CC(=O)Nc1ccccc1 (configuration not stated) | 1.09 | -9.05% (inactive)
18 | O=C(Nc1cccc(Cl)c1)NC1CC2CCC1C2 (configuration not stated) | 2.64 | -164% (active)
19 | O=C(CCCOc1ccccc1)Nc1nnc(C2CCCO2)s1 (configuration not stated) | 1.01 | -1.15% (inactive)
20 | Cc1cccc(NC(=S)NC(C)CCc2ccccc2)c1 (configuration not stated) | 1.15 | -14.6% (inactive)
21 | Cc1ccc2oc(-c3ccc(NC(=O)c4ccc5c(c4)OCO5)cc3)nc2c1 | 0.944 | 5.6% (inactive)
22 | S=C(NCCC(c1ccccc1)c1ccccc1)Nc1ccccc1Cl | 1.84 | -84.1% (inactive)
23 | Cc1ccc(C)c(CN2CCC(CNC(=O)Nc3ccc(C)c(F)c3)CC2)c1 | 2.16 | -116% (active)
24 | O=C(c1ccc[nH]1)N1O[C@@H]2C=C[C@H]1C2 | 0.951 | 4.9% (inactive)
25 | CCOC(=O)c1c(-c2ccccc2)oc2ccc(O)c(CN(C)C)c12 | 0.909 | 9.15% (inactive)
26 | Cc1nn(C/C(C#N)=N\O)c(C)[n+]1N | 0.961 | 3.9% (inactive)
